The list is not random: actives were taken first. Their share in the collection is about 2.7%.
A549 viability = counter-screen for Nrf2 inhibitors: cytotoxicity in A549 cells; A549 ARE-Fluc cells, CellTiter-Fluor viability, 18-24 h; Potency, µM (doses to about 46 µM), most hits filed as inhibitors; AID 504648; 390,000 compounds, 0.16% hits
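A549 ARE_Fluc cells in 5% FBS OPTI-MEM were exposed to compounds in concentration-response for 18-24 h at 37 deg C. Viability was read by CellTiter-Fluor fluorescence (Ex 405/Em 525) after 30 min, before the luciferase read.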
12-LOX inh = ALOX12 (human) lipoxygenase inhibition; 580,000 compounds, 1.1% hits; AID 1671190; Potency, µM (titrated, usually from 108 µM), most hits filed as inhibitors; purified 12hLO, xylenol orange hydroperoxide absorbance; P18054
Target sequence (P18054 whole entry, looked up): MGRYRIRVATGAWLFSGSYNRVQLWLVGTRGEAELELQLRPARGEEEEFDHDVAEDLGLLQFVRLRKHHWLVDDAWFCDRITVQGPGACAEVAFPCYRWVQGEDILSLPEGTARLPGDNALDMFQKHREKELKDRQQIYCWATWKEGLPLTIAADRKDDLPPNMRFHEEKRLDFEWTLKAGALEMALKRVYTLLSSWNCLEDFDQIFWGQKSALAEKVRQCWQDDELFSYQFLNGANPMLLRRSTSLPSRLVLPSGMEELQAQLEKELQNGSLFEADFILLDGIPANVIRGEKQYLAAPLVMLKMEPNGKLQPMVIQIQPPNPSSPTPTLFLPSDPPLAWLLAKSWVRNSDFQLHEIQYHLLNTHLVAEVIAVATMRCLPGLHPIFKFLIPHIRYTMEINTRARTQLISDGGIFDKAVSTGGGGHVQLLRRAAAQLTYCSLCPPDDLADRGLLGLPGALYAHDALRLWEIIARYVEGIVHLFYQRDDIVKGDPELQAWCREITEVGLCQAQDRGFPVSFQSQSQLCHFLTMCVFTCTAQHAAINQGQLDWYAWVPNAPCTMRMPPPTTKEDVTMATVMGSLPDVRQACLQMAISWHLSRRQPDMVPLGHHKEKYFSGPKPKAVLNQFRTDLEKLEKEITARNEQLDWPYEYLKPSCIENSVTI
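Hydroperoxide product was detected by ferrous iron/xylenol orange as the 573 to 405 nm absorbance ratio. Arachidonic acid at 40 uM (final) was turned over for 30 min at room temperature by 150 nM human 12hLO, pH 7.0 Hepes buffer, after 15 min compound preincubation.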
IDH1 R132H inh = blocks human mutant IDH1 R132H enzyme. O75874. IDH1-R132H enzyme, NADPH consumption, diaphorase/resazurin fluorescence. Potency, µM (doses to about 76.6 µM), usual class: inhibitors. 390,000 compounds, 0.093% hits; note: nearly all actives have a fitted effect of over 65% in size
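IDH1-R132H (0.5 ug/mL dispensed) in pH 7.5 Tris buffer was preincubated 30 min with compound, then given a substrate mix of 0.016 mM NADPH and 2 mM alpha-KG for 80 min at room temperature; remaining NADPH was read by diaphorase/resazurin fluorescence.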
LDHA inh = LDHA (human) enzyme inhibition; P00338; purified LDHA, NADH/diaphorase-resazurin fluorescence; active compounds read low; activity change, % (values are at about 110 or 230 µM); 480,000 compounds, 0.15% hits; AID 1347041; in the data active = activity change below about -30%; inconclusive = mostly about -25% to -30%
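Human LDH5 (2 nM) was incubated with 0.06 mM NADH and 0.2 mM pyruvate for 5 min at room temperature in Tris pH 7.4. Remaining NADH was coupled through diaphorase/resazurin, and resorufin fluorescence was read at 0 and 20 min.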
Nrf2 activator = activators of Nrf2 (ARE) signaling. AREc32 ARE-luciferase reporter (MCF7-derived line), luminescence, 24 h. Potency, µM (highest dose often 46.1 µM), hits mostly activators. 410,000 compounds, 0.31% hits. AID 624171; note: nearly all actives have a fitted effect of over 65% in size
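For detection, Steady-Glo was added and plates sat 30 min at RT; before that, AREc32_Fluc cells grown overnight in OPTI-MEM/5% FBS had been treated with 23 nL compound for 24 hr at 37 deg C.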
Nrf2 inh = Nrf2 pathway inhibition; A549 ARE-Fluc reporter, luciferase luminescence, 18-24 h; Potency, µM (highest dose often 46 µM), most hits filed as inhibitors; 360,000 compounds, 2.1% hits; note: nearly all actives have a fitted effect of over 60% in size
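A549 ARE_Fluc cells (5000/well, 5% FBS OPTI-MEM) pre-incubated 2 h, then treated with compounds 18-24 h at 37C/5% CO2 in concentration-response. CellTiter-Fluor viability read first; BugLite luciferase luminescence after 15 min at room temperature gives Nrf2 activity.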
Hits are given with their value; i = inactive; ? = inconclusive; nt = no result given. Unless noted, calls come from the whole dose curve; as a rule, active = well fitted curve in the direction sought with a large enough effect; inconclusive = small, poorly fitted or top-dose-only effect, or another doubt; inactive = no such curve, though single readings can be large; an effect the other way counts as inactive or inconclusive.

SMILES	A549 viability	12-LOX inh	IDH1 R132H inh	LDHA inh	Nrf2 activator	Nrf2 inh
Cn1c(/C=C/c2ccc(Br)cc2)c([N+](=O)[O-])c(=O)n(C)c1=O	?	i	i	i	i	20.6µM
Cc1cccc(C(=O)N/N=C/c2ccc(N(C)C)cc2)c1	nt	?	nt	i	nt	nt
CCOc1cc(/C=C(\CC(=O)O)c2nc3ccccc3s2)ccc1OC	i	i	i	i	i	i
Cc1cc2cc(CNC(=S)Nc3ccc(OC(F)F)cc3)ccc2n1C	i	35.5µM	i	i	i	i
CCC[C@H](NC(=O)C(C#N)=Cc1cccc(Br)n1)c1ccccc1	nt	7.7µM	nt	nt	nt	nt
CC(=O)N1CCC(Nc2nc(-c3cccnc3)nc3ccccc23)CC1	nt	?	nt	i	nt	nt
O=S(=O)(NNC(=S)Nc1ccc(S(=O)(=O)Nc2ncccn2)cc1)c1ccc(Br)cc1	i	i	i	i	i	i
O=C(Nc1ccccc1)C1=C[C@@H](c2csc3ccccc23)C[C@@H](OCc2ccc(CO)cc2)O1	i	i	i	i	i	16µM
Cc1nn(C)c(C)c1CCC(=O)NCCc1ncc(C)n1C1CC1	nt	i	nt	nt	nt	nt
COC(=O)c1ccc(CNC(=O)Cn2cnc3c(SC)nc(N)nc32)cc1	i	i	i	i	i	23.1µM
Cc1ccn(-c2cc(O)c(-n3ccc(C)n3)cc2O)n1	i	2.8µM	i	i	i	i
CCNc1nc(SCC(=O)NC)nc2ccccc12	nt	i	nt	i	nt	nt
S=C(NCCc1ccccc1)Nc1ccc(Br)cc1	i	35.5µM	i	i	i	?
CN(C1=NC(=O)C(CC(=O)Nc2ccc(Br)cc2)S1)c1ccc(O)cc1 (centres undefined)	i	?	i	i	i	23µM
Cc1ccc(N(C(=O)c2snc(C(N)=O)c2N)C(C(=O)NCCC(C)C)c2ccco2)cc1 (centres undefined)	?	i	i	i	i	23.1µM
CC(C)=CCc1cc(-c2oc3cc(O)cc(O)c3c(=O)c2O)ccc1O	i	35.5µM	i	i	i	i
O=C(C1CCC(CNc2nc(=S)[nH]c3ccccc23)CC1)N1CCN(c2ccccn2)CC1 (centres undefined)	?	i	i	i	i	16µM
N#CCSc1nccc(/C=C/c2ccccc2)n1	i	?	i	i	11.2µM	?
COc1cccc(-c2nc(CCNC(=O)COc3ccc(Cl)cc3)cs2)c1	nt	?	nt	i	nt	nt
O=C(Nc1ccn(Cc2c(F)c(F)cc(F)c2F)n1)c1ccc(COc2cc(Cl)ccc2Cl)o1	i	i	i	i	i	?
Cc1[nH]n(-c2ccccc2)c(=O)c1/C=N/NC(=O)c1cccc(F)c1	i	35µM	i	i	i	7.3µM
Cc1noc(C)c1-c1ccc2ncnc(NC(C)c3ccccc3)c2c1 (centres undefined)	i	nt	nt	nt	nt	23µM
CC(=O)c1ccc(OCc2ccccc2C)cc1	nt	i	nt	i	nt	nt
COc1ccc2[nH]c3c(NCc4ccco4)ncnc3c2c1	i	nt	i	i	3.2µM	?
Cc1cccc(N(C(=O)CCC(=O)Nc2cc(C)on2)C(C(=O)NC2CCCC2)c2cccnc2)c1 (centres undefined)	i	i	i	i	i	i
COc1ccc(CN2CCNC(=O)C2CC(=O)NC2CCCCCC2)c(C)c1C (centres undefined)	i	32µM	i	i	i	i
Cc1nn(-c2nc3c(c(=O)n(CC(=O)C(C)(C)C)c(=O)n3C)n2C)c(C)c1C	nt	i	nt	i	nt	nt
Cc1cnc2c(S(=O)(=O)NCCCNS(C)(=O)=O)cccc2c1	nt	i	nt	i	nt	nt
CC(=O)c1cccc(NC(=O)c2sc(-n3nc(C)c(Cc4ccc5c(c4)OCO5)c3C)nc2C)c1	?	i	i	i	i	9.2µM

Compound activity: PubChem BioAssay, National Center for Advancing Translational Sciences (NCATS)
